Hit rate of the full screen: of about 69,000 compounds, about 8,600 (12%) showed an effect of 50% or more. Many of the other results were omitted from the sample, so strong results are more common in it than they were.

This experiment relates to Plasmodium berghei. As to the kind of experiment: Screen against P. berghei liver stage (PbLuc), transformed with Luciferase, at 10uM. The class given is functional, HepG2. The note with it: tested at 10 uM.
Consider `Cc1cc(C(=O)Nc2cnn(CC(=O)NC3CCCC3)c2)c(C)s1`, for which the INHIBITION was found to be 12.4%.
As for `COCCN(C)C[C@@H]1CCC[C@@H]2CN(c3cc(OC)ncn3)C[C@@H]21`, the figure is 41.5%.
As for `CN(C)CCOCc1nnc2n1CCN(CC1CC1)CC2`, the figure is 36.2%.
For `COc1ccccc1OC1CCN(C(=O)c2c[nH]c(=O)[nH]c2=O)CC1`, the INHIBITION came to -7.76%.
As for `O=C(C1CC1)N1CCC(Nc2nc(O)cc(-c3ccsc3)n2)CC1`, the figure is -5.78%.
As for `O=C(NCc1nncn1C1CC1)c1cccnc1Oc1ccccc1`, the figure is 25.6%.
In the case of `COCC(=O)N1CCC2(CC1)CC(OC)CO2` (centres undefined) it was 70.4%; in that of `COCCCNC(=O)N1CCN(C(=O)c2nsc3ccc(C)cc23)CC1`, 15.1%.
For `CCCN(Cc1cnn(C)c1)S(=O)(=O)c1cc(C)cc(F)c1`, the INHIBITION is reported as -6.11%.
As for `Cn1c(=O)oc2ccc(NC(=O)N3CCSCC3)cc21`, the figure is 24.7%.
In the case of `CCC1CCCCCN1C(=O)c1cc(C#N)c(SC)[nH]c1=O` (centres undefined) it was 49.9%; in that of `Cc1c(C2CCCN(C(=O)OC(C)(C)C)C2)n2c(nc1=O)CCC2` (centres undefined), 13.5%; in that of `COCCC(=O)N1CCc2c(CNc3ncccn3)cncc2C1`, 53.4%.
In the case of `COc1ccc(OC)c(CN(Cc2ccco2)Cc2[nH]cnc2C)c1` it was 26.1%; in that of `Cc1nc2ccccn2c1CN1C[C@@H](CN2CCOCC2)[C@@H](CO)C1`, 12.8%; in that of `Cc1nnc2ccc(N3CCN(Cc4nccn4C)CC3)nn12`, 43.4%.
In the case of `CC(C)(C)NC(=O)CNc1ccc(Br)cn1`, the INHIBITION amounted to 25.4%.
Turning to `CN(CCSc1nncn1CC(F)(F)F)c1ccccc1`, the INHIBITION is listed as -31.4%.
In the case of `Cc1cnc(N2CCCC(O)C2)nc1-c1ccnn1C` (centres undefined) it was 16.6%; in that of `CCCN(C(=O)c1cnc(C)cn1)c1nc2c(s1)CCc1c-2cnn1C`, 44.8%.
As for `CC(=O)NCc1nn(C)c2c1CN(Cc1ccsc1)C2`, the figure is 69.7%; as for `COCCNC(=O)C1CN(Cc2ccncc2)Cc2ccnn2C1` (centres undefined), 89.3%.
As for `Cc1nnc(SC2CCN(c3sccc3C#N)C2=O)s1` (centres undefined), the INHIBITION was found to be 16.8%.
As for `Cc1cnc(-c2cccc(-c3ccn(CCCO)n3)c2)nc1N(C)C`, the figure is 26.8%; as for `CC(c1cccnc1)N(C)Cc1cc(O)c2cc(F)ccc2n1` (centres undefined), 66.8%; as for `CC(NC(=O)NCc1ccccc1F)(C(=O)O)c1ccco1` (centres undefined), 25.1%.
For `CC(=O)N1CCN([C@@H]2CCC[C@@H](N(C)C(=O)C3CC3)[C@H]2O)CC1`, the INHIBITION was 45.6%.
As for `Cn1cccc1CNCC1CCCn2cc(C(C)(C)C)nc21` (centres undefined), the figure is 22.3%.
With `O=C(CNC(=O)C1CC1)NCc1ccc(Cl)s1`, the INHIBITION is given as -56.4%.
In the case of `CC(C)n1ccnc1C1CCCN(c2ccncc2F)C1` (centres undefined) it was 32.1%; in that of `O=C(CN1CCCCCC1)N1CCc2nnc(C3CCCNC3)n2CC1` (centres undefined), 30.4%.
In the case of `CO[C@H]1C(=O)N(C)C2(CCNCC2)[C@@H]1C(=O)Nc1ccccc1` it was 29%.
As for `COc1cc(CNCC(O)c2ccc(C)cc2)cc2c1OCO2` (centres undefined), the figure is -5.25%.
For the molecule `Cc1ccc(N2CC3(COCCN(Cc4ccccn4)C3)OCC2=O)s1` (centres undefined), the INHIBITION is given as 60.1%.
As for `Cc1nn(C)c2nc(N3CCC(C(O)Cc4ccccc4)CC3)sc12` (centres undefined), the figure is 75.1%.
In the case of `Cn1[nH]c(CNc2cccc(Cl)c2)nc1=O` it was -0.473%.
`Cc1noc(C)c1CN(C)Cc1csc(-c2ccccc2F)n1`: the INHIBITION stood at 62.8%.
As for `Cc1nc(C2CCN(C[C@H](C)CO)CC2)cc(N2CCOCC2)n1`, the figure is 60.3%; as for `O=C(c1cc2c(s1)CCCC2)N1CCc2nc(C3CCCN3)ncc2C1` (centres undefined), 49.6%.
In the case of `Cc1cc(N[C@H]2CN(CC(C)(C)N3CCOCC3)C[C@@H]2C2CC2)ncn1` it was 35.8%; in that of `CC(C)C1=NOC2(CCN(S(C)(=O)=O)CC2)C1`, -35.4%; in that of `O=C1COC2(COCCN(Cc3cccnc3)C2)CN1c1ccoc1` (centres undefined), 12.2%.
For the molecule `CNc1cncc(C2CCCN2C(=O)Cn2ccnc2C)n1` (centres undefined), the INHIBITION came out at 2.915%.
In the case of `Cc1ccc(CNC(=O)c2cc(C)n(C)n2)o1` it was 35.75%; in that of `COc1c(C)cnc(CN(C)C2CCOC3(CCOCC3)C2)c1C` (centres undefined), 43.6%; in that of `CC1COCCN1c1ncnc2sccc12` (centres undefined), 49.1%.
As for `CN(C)C(=O)CN1CCC2(CCN(S(C)(=O)=O)CC2)C1=O`, the figure is 18.6%.
In the case of `CCC1CN(C(=O)c2ccc(=O)[nH]n2)CCC(=O)N1Cc1ccccc1` (centres undefined) it was 25%; in that of `O=C1COC2(CCN(Cc3nccs3)CC2)CN1c1ccccc1`, 35.6%.
Regarding `CN(C)c1cc(CNC(=O)c2c(F)cccc2F)ccn1`, the INHIBITION worked out at -7.35%.
Consider `COc1ccc(C)cc1NC(=O)c1coc(C)n1`, for which the INHIBITION worked out at 60.9%.
For `C[C@@H]1CN(C(=O)C2(Cn3cccn3)CC2)CC[C@@]1(O)C1CC1`, the INHIBITION was 24.205%.
As for `O=C(c1cccnc1)N1CCc2c(COCC3CC3)cncc2C1`, the figure is -5.05%; as for `COc1ccc(NC(C)C(=O)N2CCN(c3ccccc3)CC2)cn1` (centres undefined), 21.6%.

The values are drawn from ChEMBL document CHEMBL4513216, “Probing the Open Global Health Chemical Diversity Library for Multistage-Active Starting Points for Next-Generation Antimalarials” (ACS Infect Dis, 2020).
